Screens: PubChem, National Center for Advancing Translational Sciences (NCATS)
Sampled rows, rich in hits. Any-hit rate of the full collection: about 3.3%.
Sm TGR inh: qHTS Assay for the Inhibitors of Schistosoma Mansoni Peroxiredoxins. Schistosoma mansoni thioredoxin glutathione reductase (TGR), Q962Y6. purified TGR, DTNB reduction, TNB absorbance 405 nm. Potency, µM (top dose mostly 114 µM), actives largely listed as inhibitors. 360,000 tested, 3% active; further: nearly all actives have a fitted effect of over 60% in size
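Kinetic colorimetric format: TGR-catalysed, NADPH-driven DTNB reduction monitored via TNB absorbance. Enzyme dispensed at 20 nM; compound exposure 15 min at room temperature before reaction start.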
AmpC no deterg: qHTS Inhibitors of AmpC Beta-Lactamase (assay without detergent). P00811. Potency, µM (series often up to 57.1 µM), actives largely listed as inhibitors. AmpC nitrocefin hydrolysis, absorbance 480 nm, 0.0001% Triton. 330,000 tested, 0.52% active; further: nearly all actives have a fitted effect of over 20% in size
Target sequence (P00811 whole entry, looked up): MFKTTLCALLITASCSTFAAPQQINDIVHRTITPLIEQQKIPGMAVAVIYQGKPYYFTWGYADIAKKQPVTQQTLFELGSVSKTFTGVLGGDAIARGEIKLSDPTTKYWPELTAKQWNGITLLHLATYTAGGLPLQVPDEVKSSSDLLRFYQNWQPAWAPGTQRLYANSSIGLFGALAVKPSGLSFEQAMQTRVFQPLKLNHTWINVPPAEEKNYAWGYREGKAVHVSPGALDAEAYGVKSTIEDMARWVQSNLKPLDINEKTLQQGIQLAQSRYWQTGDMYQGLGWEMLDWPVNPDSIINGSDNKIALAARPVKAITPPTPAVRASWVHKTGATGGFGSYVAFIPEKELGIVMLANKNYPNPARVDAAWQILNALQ
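AmpC (5.3 nM in the dispensed reagent) in 20 mM phosphate pH 7.0 with 0.01% (detergent screen) or 0.0001% Triton X-100 was preincubated with compounds for 15 min at room temperature. Nitrocefin was then added from an 800 uM solution, and hydrolysis was followed at 480 nm.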
AmpC detergent: qHTS Inhibitors of AmpC Beta-Lactamase (assay with detergent); AmpC hydrolysis of nitrocefin, absorbance 480 nm, 0.01% Triton; Potency, µM (doses to about 114 µM), actives largely listed as inhibitors; AID 485294, 2010; 370,000 tested, 0.041% active; P00811; further: nearly all actives have a fitted effect of over 25% in size
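20 mM phosphate pH 7.0 + 0.01% (detergent screen) or 0.0001% Triton X-100; 5.3 nM AmpC reagent; cpd preinc 15 min RT; nitrocefin (800 uM stock) to start; A480 q20 s × 4 min; Activity was normalised to no-enzyme and no-compound control wells.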
A number is an active result; i = inactive; ? = inconclusive; nt = no result given; [ ] = remark or other dose. The call rests on the fitted dose curve; in most records, active means well fitted curve in the direction sought with a large enough effect; inconclusive means small, poorly fitted or top-dose-only effect, or another doubt; inactive means no such curve, though single readings can be large; an effect the other way counts as inactive or inconclusive.

SMILES	Sm TGR inh	AmpC no deterg	AmpC detergent
Cc1cccc(Cn2cc(C(=O)Nc3ccc(S(N)(=O)=O)cc3)ccc2=O)c1	i	nt	i
CC(C)CCOc1ccc(C(=O)CCNC(C)C(=O)O)cc1 (configuration not stated)	1µM	i	i
CCn1c(SC)nc2c([nH]c3ccccc32)c1=O	i	nt	i
O=C(N/N=C/c1cc([N+](=O)[O-])cc([N+](=O)[O-])c1O)C(O)(c1ccccc1)c1ccccc1	i	i	?
Nc1nc(-c2cccs2)c(CC(=O)O)s1	40µM	i	i
CC1(C)CC(=O)c2c(S(C)(=O)=O)sc(Br)c2C1	16µM	i	i
COc1ccccc1C(c1nnnn1C(C)(C)C)N1CCN(C(=O)c2ccco2)CC1 (configuration not stated)	i	i	i
COc1ccc(-c2nc(CSCC(=O)NCCc3ccc(OC)c(OC)c3)c(C)o2)cc1	i	nt	i
COC(=O)COc1ccc(S(=O)(=O)NCc2ccco2)cc1	35µM	i	?
COc1cc2nc(NC(=O)c3ccc(S(=O)(=O)N4CCOCC4)cc3)sc2cc1OC	i	nt	i
Cn1nc(C(=O)Nc2cc(F)ccc2F)c2c1-c1ccccc1SC2	i	nt	i
CCOC(=O)c1ccc(NC(=O)C(CC)Sc2nc3ncccc3[nH]2)cc1 (configuration not stated)	i	nt	i
COc1ccc(CCn2c(-c3ccc(OC)cc3)nc3c(c(=O)c4ccccc4n3C)c2=O)cc1	i	i	i
O=S(=O)(NCc1ccc(Cl)cc1)c1ccc2[nH]c3c(c2c1)CCCC3	i	nt	i
COc1ccccc1OCC(=O)N(Cc1ccco1)Cc1ccccc1F	i	nt	i
Cc1ccc(NC(=O)CSc2nnc(CSc3nc(C)cc(C)n3)n2Cc2ccco2)c(C)c1	50µM	i	i
COc1ccc(OC)c(NC(=O)Cn2c(=O)cc(C)c3c(C)nn(-c4cccc(Cl)c4C)c32)c1	i	nt	i
Cc1ccc(C(c2sc3nc(-c4ccco4)nn3c2O)N2CCCCC2)cc1 (configuration not stated)	i	nt	i
CCc1cccc(-n2c(=O)c3cccnc3n2CC(=O)Nc2ccc(F)c(C)c2)c1	i	nt	i
COc1ccccc1N1CCN(Cc2cc(C)c(C)cc2O)CC1	i	i	i
Cc1ccc(N2CC(NC(=O)C3CC3)CC2=O)cc1C (configuration not stated)	i	nt	i
CC1(C)CC(CCNC(=O)c2ccco2)CC(C)(C)N1	i	i	i
CC(=O)Oc1ccc(C(=O)[C@H]2[C@H]3C(=O)N(c4ccccc4)C(=O)[C@H]3[C@@H]3C=CC=NN32)cc1	?	i	i
O=S(=O)(C/C(=C/CO)S(=O)(=O)c1ccccc1)c1ccccc1	4.5µM	i	i
Cc1ccccc1S(=O)(=O)Cc1ccc(C(=O)NC(C)c2ccccc2)o1 (configuration not stated)	i	i	?
SMILES	Sm TGR inh	AmpC no deterg	AmpC detergent
CC1CC(C)(C)Nc2ccc(N=O)cc21 (configuration not stated)	14µM	i	i
COc1ccc(Cl)cc1N1Cc2ccccc2C1	44.7µM	i	i
CC(C)(C)C(=O)NC(=S)NCc1ccccc1	40µM	i	i
COc1ccc(-c2nc(CSCC(=O)NCc3ccco3)c(C)o2)cc1	45µM	i	i
CC1CC(C)(C)Nc2ccc(OC(=O)c3ccco3)cc21 (configuration not stated)	i	i	i
Cc1ccc(-n2nnnc2CCl)cc1	5.6µM	i	i
O=C(O)CC12CC3CC(C1)CC(n1ncc(NCc4ccco4)c(Cl)c1=O)(C3)C2	11µM	i	i
CCN1CCN(CC(=O)n2c3c(c4ccccc42)CC(C)CC3)CC1 (configuration not stated)	i	i	i
CCOC(=O)c1c(/N=C/c2c(O)n(-c3ccccc3F)c(=S)[nH]c2=O)sc2c1CCCC2	11.2µM	i	?
COc1cc(OC)c(NC(=O)c2c(C)oc3nc(C)nc(N4CCOCC4)c23)cc1Cl	i	nt	i
O=C(CCSc1nc(-c2ccco2)cc(C(F)(F)F)n1)NCC1CCCO1 (configuration not stated)	i	i	i
CCCCOc1cccc(C(=O)Nc2cc3nn(-c4ccc(F)cc4)nc3cc2C)c1	i	nt	i
O=C(NCC1(c2ccccc2)CCCC1)C(=O)NCC1(c2ccccc2)CCCC1	40µM	i	?
CC1=C(c2ccc(C)cc2)S(=O)(=O)N(Cc2ccc(C(=O)NCc3ccccc3)cc2)C1=O	i	nt	i
CCC(C)(C)n1nnnc1C(c1cc2cc(C)cc(C)c2[nH]c1=O)N1CCN(Cc2ccc3c(c2)OCO3)CC1 (configuration not stated)	?	i	i
CC(=O)Nc1ccc(CN2CCc3c([nH]c4ccccc34)C2C(C)(C)C)cc1 (configuration not stated)	50.1µM	i	i
COc1ccc(-c2nc(CS(=O)CC(=O)NCc3ccco3)c(C)o2)cc1OC (configuration not stated)	?	i	?
Cc1ccn2c(NC(=O)c3cccc(Cl)c3)c(-c3ccccc3)nc2c1	i	nt	i
CCOC(=O)c1cc(-c2ccccc2)n(-c2cccc(C(=O)Nc3ccc(OCC)cc3)c2)c1C	i	nt	i
CCCN(Cc1cc2cccc(C)c2[nH]c1=O)C(=O)c1cccc(Cl)c1	i	nt	i
CCOC(=O)COc1cc(C)c(Cl)cc1C(=O)c1ccn2nc(-c3ccc(OC)cc3)cc2n1	i	nt	i
COc1ccc2c(c1)cc1c(=O)n(CC(=O)NC3CCCCC3)nc(C)n12	i	nt	i
COc1cc2[nH]c(=S)nc(NCCc3ccc(S(N)(=O)=O)cc3)c2cc1OC	14µM	i	?
Cc1ccc(CNC(=O)CS(=O)Cc2nc(-c3ccccc3C)oc2C)cc1 (configuration not stated)	44.7µM	i	?
O=C(/C=C/c1ccccc1)Nc1cc(NC(=O)/C=C/c2ccccc2)cc(C(=O)O)c1	40µM	i	?
SMILES	Sm TGR inh	AmpC no deterg	AmpC detergent
COc1ccc(OC)c(NC(=O)CCNS(=O)(=O)c2cccc3nonc23)c1	i	i	i
CCOc1cc(/C=N/NC(=O)c2ccncc2)ccc1OC(=O)c1ccccc1	i	i	i
COc1ccc(NC(=O)COC(=O)/C=C/C(=O)OCC(=O)Nc2ccc(OC)c(Cl)c2)cc1Cl	?	i	?
COc1ccc(OC)c(NC2=C(c3ccccc3)C(=O)c3ccccc32)c1	35µM	nt	i
Nc1c(C(=O)NCc2ccco2)c2nc3ccccc3nc2n1CCN1CCCCC1	i	i	i
COc1ccc(-c2cn3nc(SCC(=O)Nc4ccc(C)c(Cl)c4)ccc3n2)cc1	i	nt	i
Cc1ccc2c(c1)N(C(=O)N1CCC(C(=O)NCCC3=CCCCC3)CC1)CC(C)O2 (configuration not stated)	i	nt	i
CCOc1ccc(C(=O)Nc2ccc(C(=O)OCc3cc(=O)n4c(C)csc4n3)cc2)cc1	i	nt	i
COc1ccc(Cl)cc1NC(=O)c1oc2ccc(S(=O)(=O)N3CCCCC3)cc2c1C	i	nt	i
CCC(C)(C)n1nnnc1C(c1cc2cc(C)cc(C)c2[nH]c1=O)N1CCCC1 (configuration not stated)	22µM	i	i
COc1ccc(Cn2c(CO)cnc2SCc2ccc(F)cc2)cc1	i	nt	i
O=C(Nc1ccc2c(c1)OCO2)C1CCN(Cc2cc3c(cc2O)OCO3)CC1	2.8µM	i	?
COC(=O)c1c(Oc2ccc(Br)cc2)nnc(-c2ccccc2)c1-c1ccccc1	i	nt	i
COc1ccccc1NC(=O)c1cnc(SCC(=O)N2CCOCC2)n(C)c1=O	i	nt	i
